# Experimental data published in ChEMBL document CHEMBL3988442, “University of Dundee, Small-Polar-MMV Screening Library” (2021).
# In all, about 69,000 compounds went through this assay and about 1,000 (1.4%) showed an effect of 50% or more. The sample holds strong results, similar compounds and a random draw of the others, so the mix is not that of the screen.
# System: Leishmania donovani
# Assay: Leishmania intramacrophage assay
# Assay type: functional, organism-based
# Design: scale not given: in the data most compounds retested in dose-response had high values
compound,measurement,setting,value
CN(CC1CC1)C(=O)Cc1csc(-c2ncccn2)n1,Percent Effect,"30.3 µM, […]",39.01%
CN(CCC#N)C(=O)Cc1csc(-c2ncccn2)n1,Percent Effect,"30.3 µM, […]",54.73%
COCC1CCCCN1C(=O)c1cc(-c2cccc(OC)c2)n[nH]1 (centres undefined),Percent Effect,"30.3 µM, […]",-0.5575%
COCC(=O)NCCc1nc(N(C)C)ncc1-c1ccncc1,Percent Effect,"30.3 µM, […]",29.7%
Cn1cc(C(=O)N2CC[C@@H]3[C@@H]2CCN3Cc2ccccc2)cn1.O=C(O)C(F)(F)F,Percent Effect,"30.3 µM, […]",4.091%
Cn1cc(C(=O)N2CC[C@@H]3[C@@H]2CCN3Cc2cccc(F)c2)cn1.O=C(O)C(F)(F)F,Percent Effect,"30 µM, 30.03 µM",2.666%
Cn1cc(CN2CC[C@@H]3[C@@H]2CCN3C(=O)c2cccc(F)c2)cn1.O=C(O)C(F)(F)F,Percent Effect,"30.3 µM, […]",56.05%
Cc1oncc1C(=O)N1CC[C@H]2CO[C@H](CN3CCCC3)[C@H]2C1,Percent Effect,"30.3 µM, […]",5.899%
COc1c(CNC2CCCOc3ccc(F)cc32)c(C)nn1C.Cl (centres undefined),Percent Effect,"30.3 µM, […]",19.28%
COc1c(CNC2CCc3cc(F)ccc32)c(C)nn1C.Cl (centres undefined),Percent Effect,"30 µM, 30.03 µM",46.26%
COc1c(CNC2CCc3c(Cl)cccc32)c(C)nn1C.Cl (centres undefined),Percent Effect,"30 µM, 30.03 µM",56.04%
COc1c(CNC2CCSc3ccc(F)cc32)c(C)nn1C.Cl (centres undefined),Percent Effect,"30 µM, 30.03 µM",60.68%
COc1c(CNC2CCc3c(F)cccc32)c(C)nn1C.Cl (centres undefined),Percent Effect,30 µM,34.02%
COc1c(CNC2CCOc3c(Cl)cccc32)c(C)nn1C.Cl (centres undefined),Percent Effect,"30.3 µM, […]",30.91%
COc1ccc(F)c(CNC2CCCc3nc(N(C)C)ncc32)c1 (centres undefined),Percent Effect,"30.3 µM, […]",34.48%
O=C(c1ccc(Cl)cc1)N1CC2(CCNC2)OCc2ccccc21 (centres undefined),Percent Effect,"30.3 µM, […]",67.31%
O=C(c1ccccc1)N1CC2(CCNC2)OCc2ccccc21 (centres undefined),Percent Effect,"30.3 µM, […]",23.45%
O=C(C1CCCC1)N1CC2(CCNC2)OCc2ccccc21 (centres undefined),Percent Effect,"30.3 µM, […]",12.94%
Cc1noc(CSc2ccc(C(F)(F)F)cn2)n1,Percent Effect,"30.3 µM, […]",27.73%
CCCc1nc(C)c(C(=O)NCCn2ccnc2)s1,Percent Effect,"30.3 µM, […]",-7.791%
O=C(NCCc1cccc(Cl)c1)C1CCOCC1,Percent Effect,"30.3 µM, […]",-10.81%
Cl.Clc1cccc(N[C@H]2CCCN[C@H]2Cc2ccccc2)c1,Percent Effect,"30.3 µM, […]",98.49%
CCOc1ccc(Cl)cc1C1CCCN1.Cl (centres undefined),Percent Effect,"30 µM, 30.03 µM",7.031%
Cl.Cl.Clc1cccc(C[C@@H]2NCCC[C@@H]2Nc2ccccc2)c1,Percent Effect,"30.3 µM, […]",98.87%
Cl.O=C(OCC1CCCN1)c1cccc(NC(=O)c2ccco2)c1 (centres undefined),Percent Effect,"30.3 µM, […]",19.64%
Cl.Cl.Clc1cccc(C[C@@H]2NCCC[C@@H]2Nc2cccc(Cl)c2)c1,Percent Effect,"30.3 µM, […]",98%
O=C1NCCCc2[nH]c(Cc3cccc(Cl)c3)nc21,Percent Effect,"30.3 µM, […]",16.75%
O=C(Cc1cccc(Cl)c1)N[C@@H]1CCNC[C@H]1O,Percent Effect,"30 µM, 30.03 µM",-4.847%
O=C(C[S+]([O-])Cc1cccc(Cl)c1)NC1CCCC1 (centres undefined),Percent Effect,"30.3 µM, […]",13.89%
CCn1cc2c(n1)C(COC)CN(Cc1ccccn1)C2 (centres undefined),Percent Effect,"30 µM, 30.03 µM",-30.8%
O=C(c1csc(-c2ncccn2)n1)N1CCN(C2CCCC2)CC1,Percent Effect,"30.3 µM, […]",15.8%
N#Cc1ccc(OC[C@]23COC[C@H]2CN(c2ncccn2)C3)nc1,Percent Effect,"30.3 µM, […]",-11.64%
COc1cc(N2C[C@@H]3COC[C@]3(COc3ccccn3)C2)ncn1.O=C(O)C(F)(F)F.O=C(O)C(F)(F)F,Percent Effect,"30.3 µM, […]",12.8%
COc1cc(N2C[C@@H]3COC[C@]3(COc3ccc(C#N)cn3)C2)ncn1,Percent Effect,"30 µM, 30.03 µM",56.85%
Cc1csc(NC(=O)[C@@H]2C[C@H]3[C@H](CCN3S(C)(=O)=O)O2)n1,Percent Effect,"30.3 µM, […]",37.69%
CCOCCNc1nc(C2CCCC2)nc2c1cnn2C,Percent Effect,"30 µM, 30.03 µM",33.9%
Cn1ncc2c(NCCCOc3cccnc3)nc(C3CCCC3)nc21,Percent Effect,"30.3 µM, […]",7.938%
Cn1ncc2c(NCCOc3ccc(F)cc3)nc(C3CCCC3)nc21,Percent Effect,"30 µM, 30.03 µM",50.15%
CC[C@H]1CN(C(=O)C2CC2)CC[C@H]1CC(=O)NCCN1CCOCC1,Percent Effect,"30.3 µM, […]",-123.3%
CN(Cc1cc[nH]n1)C(=O)c1cccc(CCC(C)(C)O)c1,Percent Effect,"30 µM, 30.03 µM",14.32%
CN(Cc1n[nH]c2c1CCC2)C(=O)c1cccc(CCC(C)(C)O)c1,Percent Effect,"30.3 µM, […]",57.38%
CN(Cc1n[nH]c2c1CCCC2)C(=O)c1cccc(CCC(C)(C)O)c1,Percent Effect,"30.3 µM, […]",22.46%
N#Cc1ccc(CN2CCN(C(=O)c3cc(C4CC4)[nH]n3)CC2)cc1,Percent Effect,"30 µM, 30.03 µM",47.32%
CC(C)(C)CN(CCC#N)C(=O)c1cccc(CN2CCCC2)c1,Percent Effect,"30.3 µM, […]",15.51%
Cc1cccnc1C(=O)N1CCCC(c2[nH]ncc2S(C)(=O)=O)C1 (centres undefined),Percent Effect,"30 µM, 30.03 µM",-23.25%
CC(=O)N1CC[C@]2(O)CCN(Cc3nc(C)c[nH]3)C[C@@H]2C1,Percent Effect,"30.3 µM, […]",3.766%
O=C(C1CCCC1)N1C[C@@H]2CCN(c3cnccn3)C[C@@H]2C1.O=C(O)C(F)(F)F,Percent Effect,"30.3 µM, […]",10.31%
O=C(O)C(F)(F)F.O=C(O)C(F)(F)F.c1cnc(N2C[C@H]3CCN(CCN4CCCC4)C[C@H]3C2)cn1,Percent Effect,"30.3 µM, […]",50.81%
O=C(O)C(F)(F)F.c1cnc(N2C[C@H]3CCN(CC4CC4)C[C@H]3C2)cn1,Percent Effect,"30.3 µM, […]",30.4%
